Measurements taken from PubChem BioAssay (EPA / NIEHS).
Active and inactive are the calls of the source. The calls were made as follows: active = hit-call score of the fitted dose curve at least 0.9, where 1 is the maximum; inactive = score below 0.9.

How the values were obtained:
Settings in all cases: mRNA level, 48 h; actives raise or lower the signal
[1] = read-out: Apolipoprotein A-V (APOA5) gene, APOA5 (gene 116519); assay: LTEA_HepaRG_APOA5: Life Technologies and Expression Analysis (LTEA) Assay for Apolipoprotein A-V (APOA5) gene using HepaRG (AID 2283474)
Summary of the method: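 HepaRG, 48 h chemical exposure in serum-free induction medium, 8-pt half-log series (top 100 uM), 0.5% DMSO vehicle, duplicates. Readout: APOA5 mRNA by qRT-PCR, housekeeping-normalized; bidirectional fit vs DMSO baseline.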

[2] = read-out: Bcl-2 (BID) gene, BID (gene 637); assay: LTEA_HepaRG_BID: Life Technologies and Expression Analysis (LTEA) Assay for Bcl-2 (BID) gene using HepaRG (AID 2283476)
Summary of the method: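 Transcript levels of BID, measured by qRT-PCR and normalized to three housekeeping genes, were fitted bidirectionally against DMSO controls. Cells were HepaRG, dosed 48 h at up to 100 uM.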

[3] = read-out: Caspase-3 (Homo sapiens) (UniProt P42574); assay: LTEA_HepaRG_CASP3: Life Technologies and Expression Analysis (LTEA) Assay for cysteine-aspartic acid protease (CASP3) using HepaRG (AID 2283477)
Summary of the method: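 HepaRG, 48 h exposure, 8 conc. (top 100 uM, half-log steps, duplicate), 0.5% DMSO vehicle; qRT-PCR of CASP3 transcript, housekeeping-normalised (ACTB/GAPDH/POLR2A); bidirectional curve fit vs DMSO baseline.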

[4] = read-out: Cytochrome P450 (CYP24A1), CYP24A1 (gene 1591); assay: LTEA_HepaRG_CYP24A1: Life Technologies and Expression Analysis (LTEA) Assay for Cytochrome P450 (CYP24A1) using HepaRG (AID 2283478)
Summary of the method: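 qRT-PCR read-out: CYP24A1 transcript levels normalized to three housekeeping genes, bidirectional curve fits against 0.5% DMSO baseline. Human HepaRG cells treated 48 h with chemicals at eight concentrations from 100 uM in half-log steps.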

[5] = read-out: Cytochrome P450 (CYP1A2), CYP1A2 (gene 1544); assay: LTEA_HepaRG_CYP1A2: Life Technologies and Expression Analysis (LTEA) Assay for Cytochrome P450 (CYP1A2) using HepaRG (AID 2283479)
Summary of the method: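 HepaRG, 48 h exposure, top 100 uM, half-log 8-pt, 0.5% DMSO vehicle, duplicates. Readout: TaqMan qRT-PCR of CYP1A2 mRNA, housekeeping-normalized (ACTB/GAPDH/POLR2A). Gain/loss fit relative to DMSO baseline.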

[6] = read-out: cysteine-aspartic acid protease (CASP8), CASP8 (gene 841); assay: LTEA_HepaRG_CASP8: Life Technologies and Expression Analysis (LTEA) Assay for cysteine-aspartic acid protease (CASP8) using HepaRG (AID 2283480)
Summary of the method: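 Differentiated HepaRG cells in serum-free induction medium, 48 h exposure, eight-point half-log series from 100 uM in 0.5% DMSO, duplicates. CASP8 mRNA by qRT-PCR, normalized to ACTB, GAPDH, POLR2A; bidirectional fit versus DMSO.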

[7] = read-out: Cytochrome P450 2C19 (Homo sapiens) (UniProt P33261); assay: LTEA_HepaRG_CYP2C19: Life Technologies and Expression Analysis (LTEA) Assay for CYP2C19 using HepaRG (AID 2283482)
Summary of the method: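 HepaRG, 48 h chemical exposure, 8-pt half-log series from 100 uM in 0.5% DMSO, duplicates. Readout: CYP2C19 mRNA by TaqMan qRT-PCR, housekeeping-normalized. Bidirectional fit vs DMSO baseline; phenobarbital 1mM as induction control.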

[8] = read-out: CYP2C8 (gene 1558); assay: LTEA_HepaRG_CYP2C8: Life Technologies and Expression Analysis (LTEA) Assay for CYP2C8 using HepaRG (AID 2283483)
Summary of the method: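 Differentiated HepaRG cells in serum-free induction medium exposed 48 h in duplicate to 8 half-log concentrations from 100 uM in 0.5% DMSO. CYP2C8 mRNA by qRT-PCR normalized to ACTB, GAPDH, POLR2A; bidirectional fit versus DMSO.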

Sequence of Cytochrome P450 2C19 (Homo sapiens) (P33261 whole entry, looked up): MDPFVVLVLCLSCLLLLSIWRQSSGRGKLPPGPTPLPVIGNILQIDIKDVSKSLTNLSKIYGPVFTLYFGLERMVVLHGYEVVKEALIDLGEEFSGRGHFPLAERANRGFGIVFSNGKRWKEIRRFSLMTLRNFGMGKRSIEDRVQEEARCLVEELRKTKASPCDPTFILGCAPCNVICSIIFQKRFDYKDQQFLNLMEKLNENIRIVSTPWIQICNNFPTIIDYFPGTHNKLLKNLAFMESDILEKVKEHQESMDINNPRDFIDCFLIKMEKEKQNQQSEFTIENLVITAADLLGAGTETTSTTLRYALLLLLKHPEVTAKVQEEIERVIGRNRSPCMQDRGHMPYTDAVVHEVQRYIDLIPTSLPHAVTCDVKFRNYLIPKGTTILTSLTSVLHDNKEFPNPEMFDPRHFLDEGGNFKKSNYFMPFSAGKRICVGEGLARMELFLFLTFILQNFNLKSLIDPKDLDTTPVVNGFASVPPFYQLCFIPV
Sequence of Caspase-3 (Homo sapiens) (P42574 whole entry, looked up): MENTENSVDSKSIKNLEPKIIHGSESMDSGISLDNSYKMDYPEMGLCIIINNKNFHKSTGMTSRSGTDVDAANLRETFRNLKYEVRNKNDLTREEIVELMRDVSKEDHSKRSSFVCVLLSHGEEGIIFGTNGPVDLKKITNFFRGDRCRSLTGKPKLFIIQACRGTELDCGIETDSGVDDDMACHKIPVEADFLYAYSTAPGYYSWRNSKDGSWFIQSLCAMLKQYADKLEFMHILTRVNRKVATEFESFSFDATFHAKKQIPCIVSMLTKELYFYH

Row | SMILES | outcome [1] | outcome [2] | outcome [3] | outcome [4] | AC50 [5] | outcome [6] | outcome [7] | AC50 [7] | AC50 [4] | AC50 [1] | outcome [5] | AC50 [2] | outcome [8]
1 | CCN(CC)c1ccccc1 | inactive | inactive | inactive | inactive | 39 µM (active) | inactive | inactive |  |  |  |  |  | 
2 | CCNc1nc(Cl)nc(NC(C)(C)C)n1 | inactive | inactive | inactive | inactive | 32.1 µM (active) | inactive |  | 2.46 µM (active) |  |  |  |  | 
3 | CC(C)(C)c1ccc(O)cc1 | inactive | inactive | inactive |  |  | inactive |  |  |  |  |  |  | 
4 | CC(Cc1ccc(OCC(=O)O)cc1)NCC(O)c1csc(C(F)(F)F)n1 (stereo unspecified) | inactive | inactive | inactive |  | 0.0181 µM (active) | inactive | inactive |  | 0.00316 µM (active) |  |  |  | 
5 | O=P(Oc1ccccc1)(Oc1ccccc1)Oc1ccccc1 |  | inactive | inactive | inactive | 27.4 µM (active) | inactive |  | 2.95 µM (active) |  | 50 µM (active) |  |  | 
6 | CCCCCCCc1ccc(O)cc1 | inactive | inactive | inactive | inactive |  | inactive | inactive |  |  |  | inactive |  | 
7 | CC(Cl)(Cl)C(=O)O | inactive | inactive | inactive |  |  | inactive | inactive |  |  |  | inactive |  | 
8 | O=C(O)C1C(C(=O)O)C2(Cl)C(Cl)=C(Cl)C1(Cl)C2(Cl)Cl (stereo unspecified) | inactive | inactive | inactive | inactive |  | inactive | inactive |  |  |  | inactive |  | 
9 | O=C(O)C(Cl)Cl | inactive | inactive | inactive | inactive |  | inactive | inactive |  |  |  | inactive |  | 
10 | CCCCc1ccccc1 | inactive | inactive | inactive | inactive | 50 µM (active) | inactive | inactive |  |  |  |  |  | 
11 | OCC1CO1 (stereo unspecified) | inactive | inactive | inactive | inactive |  | inactive | inactive |  |  |  | inactive |  | 
12 | CCCN(CCC)c1c([N+](=O)[O-])cc(C(C)C)cc1[N+](=O)[O-] |  |  | inactive | inactive | 27.3 µM (active) | inactive |  | 9.77 µM (active) |  | 0.123 µM (active) |  | 0.119 µM (active) | 
13 | O=[N+]([O-])c1ccccc1 | inactive | inactive | inactive | inactive |  | inactive | inactive |  |  |  | inactive |  | 
14 | CSC(C)(C)C=NO | inactive | inactive | inactive | inactive |  | inactive | inactive |  |  |  | inactive |  | 
15 | CCCCN(CCCC)SN(C)C(=O)Oc1cccc2c1OC(C)(C)C2 | inactive | inactive | inactive | inactive |  | inactive |  | 16.7 µM (active) |  |  | inactive |  | inactive
16 | CCOC(=O)c1ccccc1C(=O)OCC | inactive | inactive | inactive | inactive | 83 µM (active) | inactive | inactive |  |  |  |  |  | 
17 | Cc1cccc(N)c1 | inactive | inactive | inactive | inactive | 50.2 µM (active) | inactive | inactive |  |  |  |  |  | 
18 | CCC(C)(C)c1ccc(O)cc1 | inactive | inactive | inactive | inactive |  | inactive | inactive |  |  |  | inactive |  | 
19 | O=P1(N(CCCl)CCCl)NCCCO1 (stereo unspecified) | inactive | inactive | inactive | inactive |  | inactive | inactive |  |  |  | inactive |  | 
20 | CN(C)C(=O)Cl | inactive | inactive | inactive | inactive |  | inactive | inactive |  |  |  | inactive |  | 
21 | CCOS(=O)(=O)OCC | inactive | inactive | inactive | inactive |  | inactive | inactive |  |  |  | inactive |  | 
22 | c1ccc2c(c1)Nc1ccccc1S2 | inactive | inactive | inactive | inactive | 82.8 µM (active) | inactive |  | 50 µM (active) |  |  |  |  | 
